Screening data as filed in PubChem BioAssay.
This is a sample that favours compounds with a hit; in the whole collection about 7.2% have one here.
HEK cytotox = cytotoxic compounds in HEK 293 cells; HEK 293 viability, ATP luminescence (CellTiter-Glo), 48-72 h; Potency, µM (doses to about 115 µM), without a hit: at the highest dose activity change, negative = cytotoxicity, actives largely listed as inhibitors; actives 6.6% (n = 94,000); also: nearly all actives have a fitted effect of over 60% in size
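Viability of HEK 293 cells, plated at 250 cells/well, was judged by cellular ATP after compound treatment for 48 or 72 hr. Luminescence was imaged 10 min after CellTiter-Glo addition at room temperature.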
Luciferase inh = blocks purified firefly luciferase enzyme activity. P08659. purified P. pyralis luciferase, luminescence, biochemical. Potency, µM (top dose mostly 115 µM), hits mostly inhibitors. actives 2.5% (n = 76,000). AID 1347043; also: nearly all actives have a fitted effect of over 65% in size
Target sequence (P08659 whole entry, looked up): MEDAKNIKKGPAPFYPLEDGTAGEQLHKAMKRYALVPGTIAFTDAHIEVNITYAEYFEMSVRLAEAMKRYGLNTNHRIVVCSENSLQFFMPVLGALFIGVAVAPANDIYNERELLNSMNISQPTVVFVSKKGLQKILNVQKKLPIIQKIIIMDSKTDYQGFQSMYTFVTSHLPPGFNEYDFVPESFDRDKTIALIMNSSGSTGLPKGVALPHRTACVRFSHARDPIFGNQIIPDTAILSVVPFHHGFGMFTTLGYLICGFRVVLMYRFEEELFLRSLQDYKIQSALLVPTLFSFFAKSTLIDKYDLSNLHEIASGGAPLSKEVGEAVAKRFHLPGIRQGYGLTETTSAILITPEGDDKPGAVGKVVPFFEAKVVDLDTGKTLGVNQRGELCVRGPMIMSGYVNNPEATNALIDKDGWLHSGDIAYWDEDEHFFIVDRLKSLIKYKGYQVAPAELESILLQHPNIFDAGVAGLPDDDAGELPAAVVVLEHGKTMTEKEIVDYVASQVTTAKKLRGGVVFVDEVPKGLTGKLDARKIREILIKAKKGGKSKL
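FLuc 10nM, D-luciferin 10uM, ATP 10uM, Mg acetate 10mM, Tris acetate pH 7.5, Tween/BSA; cpd qHTS; enzyme added last; CCD luminescence.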
NPR1 antag = antagonists of human natriuretic peptide receptor Npr1. P16066. HEK293 hNpr1 GloSensor cGMP, ANP-stimulated luminescence. Potency, µM (series often up to 46.3 µM), for the others: at the highest dose activity change, negative = inhibition, actives largely listed as inhibitors. actives 1.6% (n = 76,000); calls by dose curve; also: nearly all actives have a fitted effect of over 60% in size
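Compound pre-incubated 30 min at room temperature on GloSensor-loaded HEK293 cells stably carrying hNpr1 and the pGS-40F cGMP biosensor. Stimulation uses hNppA at 0.1 nM final; luminescence is taken at baseline and 20 min post-agonist.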
NIH3T3 tox = kills NIH 3T3 cells | AID 1345082 | Potency, µM (titrated, usually from 96.7 µM), for inactives: top-dose activity change, negative = cytotoxicity, hits mostly inhibitors | NIH 3T3 viability, CellTiter-Glo ATP luminescence, 48-72 h | actives 4.3% (n = 94,000); also: nearly all actives have a fitted effect of over 55% in size
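First NIH 3T3 cells are plated at 400 cells/well; next compound is pinned in; then plates incubate 48 or 72 hr at 37 °C; finally CellTiter-Glo is added and luminescence read after 10 min.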
HEK293 viab = reduces viability of HEK-293 SNCA reporter cells | HEK-293-SNCA-luc viability, GF-AFC fluorescence, 24 h | actives 0.12% (n = 150,000) | Potency, µM (highest dose often 57.1 µM), for the others: top-dose activity change, negative = cytotoxicity, actives largely listed as cytotoxic;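 also: 0% = DMSO-treated cells and -100% = medium-only wells without cells; nearly all actives have a fitted effect of over 30% in size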
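HEK-293-SNCA-luc cells (1500/well) plated 24 h, then exposed 24 h to a dilution series; GF-AFC added 30 min at 37C, fluorescence 405/540 nm; normalised to medium-only and DMSO wells, Hill fit.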
SNCA expr inhib = inhibitors of alpha-synuclein (SNCA) gene expression; HEK-293 SNCA-luciferase knock-in, luminescence, 24 h; Potency, µM (titrated, usually from 57.2 µM), for inactives: at the highest dose activity change, negative = inhibition, actives largely listed as inhibitors; actives 0.17% (n = 140,000); AID 1671194;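 also: plate controls were DMSO cells for no effect and cell-free wells for full effect; nearly all actives have a fitted effect of over 45% in size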
* marks the source's active call; other numbers are inactive results; [ ] = another dose, or the depositor's remark. Unless noted, calls follow the shape of the dose curve; as a rule, active = well fitted curve in the direction sought with a large enough effect; inconclusive = small, poorly fitted or top-dose-only effect, or another doubt; inactive = no such curve, though single readings can be large; an effect the other way counts as inactive or inconclusive. Unless noted, % is scaled to controls: 0 for no effect and ±100 for the full control effect; potency is read from the fitted curve at half-maximal effect.

Screening O=C(CCc1ccc(O)cc1)N[C@H]1CC[C@H](Nc2nccc(-c3cccnc3)n2)C1 returned HEK cytotox 40µM*, Luciferase inh inactive, NPR1 antag -12%, NIH3T3 tox 50µM*, HEK293 viab -8% and SNCA expr inhib inconclusive.
CC(=O)Nc1cccc(-c2nc(-c3c(C)noc3C)cc3c2cc(C)n3CCN(C)C)c1 was read as HEK cytotox 79µM*, Luciferase inh inactive, NPR1 antag 7%[70.6 µM], NIH3T3 tox inconclusive, HEK293 viab -4%[87.6 µM] and SNCA expr inhib -3%[87.6 µM].
Screening FC(F)(F)c1ccccc1CN1CCC2(CC1)CC(c1ccccc1)=NO2 returned HEK cytotox inconclusive, Luciferase inh inactive, NPR1 antag 6%, NIH3T3 tox inconclusive, HEK293 viab 1% and SNCA expr inhib -9%.
For CCn1cc(C(=O)N[C@@H]2CN(S(C)(=O)=O)C[C@H]2CN(C)C)cn1 the results were HEK cytotox -2%, Luciferase inh inactive, NPR1 antag 0%, NIH3T3 tox -13%, HEK293 viab 10% and SNCA expr inhib -24%.
Screening COc1ccc(S(=O)(=O)N[C@H]2C[C@@H](c3nc(-c4cnccn4)no3)N(C)C2)cc1 returned HEK cytotox -1%[172 µM], Luciferase inh inactive, NPR1 antag 7%[70.6 µM], NIH3T3 tox -8%[138 µM], HEK293 viab 1%[87.6 µM] and SNCA expr inhib -1%[87.6 µM].
Cc1[nH]c2c(c1C(=O)N1CCCC(CCc3ccc(F)cc3)C1)C(=O)CCC2 (stereo unspecified) was read as HEK cytotox 32µM*, Luciferase inh inactive, NPR1 antag inconclusive, NIH3T3 tox inconclusive, HEK293 viab inconclusive and SNCA expr inhib -14%.
Cn1nc2n(c1=O)CCN(CC1CCCCC1)CC2 was read as HEK cytotox -15%, Luciferase inh inactive, NPR1 antag 1%, NIH3T3 tox -18%, HEK293 viab 12% and SNCA expr inhib -25%.
Screening OC(c1ccc2c(c1)CCO2)c1nc(Nc2cccc(C(F)(F)F)c2)n[nH]1 (stereo unspecified) returned HEK cytotox 71µM*, Luciferase inh inactive, NPR1 antag -8%[70.6 µM], NIH3T3 tox inconclusive, HEK293 viab 2%[87.6 µM] and SNCA expr inhib inconclusive.
For CC(C)(Oc1nn(Cc2cccc(Cl)c2)c2ccccc12)C(=O)NC1CCOCC1 the results were HEK cytotox 89µM*, Luciferase inh inactive, NPR1 antag -26%[70.6 µM], NIH3T3 tox inconclusive, HEK293 viab -14%[87.6 µM] and SNCA expr inhib inconclusive.
Screening O=C1[C@H]2CN(Cc3ccc(F)c(Cl)c3)C[C@H]2C(=O)N1Cc1ccc2c(c1)OCO2 returned HEK cytotox 35µM*, Luciferase inh inactive, NPR1 antag -18%, NIH3T3 tox inconclusive, HEK293 viab 20% and SNCA expr inhib -30%.
`Cc1ccc(CC(=O)N2CCCN(c3cc(-c4ccccc4)[nH]n3)CC2)cc1` gave HEK cytotox 50µM*, Luciferase inh inactive, NPR1 antag -18%, NIH3T3 tox inconclusive, HEK293 viab -15% and SNCA expr inhib inconclusive.
COc1ccc(S(=O)(=O)N2C[C@@H](F)C[C@H]2C(=O)N2CCc3ccccc3C2)cc1 was read as HEK cytotox 5%, Luciferase inh inactive, NPR1 antag -4%, NIH3T3 tox -5%, HEK293 viab -7% and SNCA expr inhib -27%.
Screening CCOC(=O)c1ccc(NC(=O)Cn2c(N3CCc4ccccc4C3)nc(C)cc2=O)cc1 returned HEK cytotox 32µM*, Luciferase inh inactive, NPR1 antag -13%, NIH3T3 tox 32µM*, HEK293 viab -26% and SNCA expr inhib inconclusive.
`O=C(CCCc1ccccc1)N1CCn2c(nnc2[C@@H]2C[C@@H](O)CN2Cc2ccccc2)C1` gave HEK cytotox inactive, Luciferase inh inactive, NPR1 antag 4%, NIH3T3 tox inactive, HEK293 viab 1%[12.5 µM] and SNCA expr inhib inconclusive.
`COc1ccc(-c2nnc(C[C@@H]3C[C@@H](C(C)C)[C@H](CO)C=C3C)o2)cc1` gave HEK cytotox 40µM*, Luciferase inh inactive, NPR1 antag -2%[70.6 µM], NIH3T3 tox inconclusive, HEK293 viab inconclusive and SNCA expr inhib -14%[87.6 µM].
O=c1cc(NCCCN[C@@H]2CCOc3c(Br)cc(Br)cc32)[nH]c2ccsc12 was read as HEK293 viab -18%.
`c1ccc(-c2cc3c(cn2)NCCN(Cc2ccsc2)C3)cc1` gave HEK cytotox inconclusive, Luciferase inh inconclusive, NPR1 antag 0%[70.6 µM], NIH3T3 tox inconclusive, HEK293 viab 12%[87.6 µM] and SNCA expr inhib -24%[87.6 µM].
For CCOCCN1C(=O)COC[C@@H]1[C@H](O)c1ccc(NC(=O)c2ccc(OC)cc2)cc1 the results were HEK cytotox -20%[172 µM], Luciferase inh inconclusive, NPR1 antag -2%[70.6 µM], NIH3T3 tox -33%[174 µM], HEK293 viab -2%[87.6 µM] and SNCA expr inhib -8%[87.6 µM].
For O=C(NC1CCCC1)c1csc(N2CCN(c3ccccc3F)CC2)n1 the results were HEK cytotox inconclusive, Luciferase inh inactive, NPR1 antag inconclusive, NIH3T3 tox 25µM*, HEK293 viab -12% and SNCA expr inhib inconclusive.
For COc1ccc(Nc2cnc3ccc(N(C)Cc4cccnc4)nn23)cc1OC the results were HEK cytotox inconclusive, Luciferase inh inactive, NPR1 antag inconclusive, NIH3T3 tox inconclusive, HEK293 viab -16%[87.6 µM] and SNCA expr inhib 8%[87.6 µM].
Screening CCCn1cc(-c2ccnc(NC3CCN(Cc4cccnc4)CC3)n2)c(C)n1 returned HEK cytotox 28µM*, Luciferase inh inactive, NPR1 antag inconclusive, NIH3T3 tox inconclusive, HEK293 viab inconclusive and SNCA expr inhib inconclusive.
For CC(C)n1cc(-c2cc(C(=O)N(C)Cc3cccnc3)c3cc(F)ccc3n2)cn1 the results were HEK cytotox inconclusive, Luciferase inh 35µM*, NPR1 antag -2%, NIH3T3 tox -19%, HEK293 viab -11% and SNCA expr inhib 3%.
CC(C)/C=C1/NC(=O)C(C(C)C)n2c1nc1c(O)cccc1c2=O (stereo unspecified) was read as HEK293 viab -17%.
O=C(NC1CC1)c1ccc2nnc(C3CCCC3)n2c1 was read as HEK cytotox 1%[172 µM], NIH3T3 tox -20%[138 µM], HEK293 viab inconclusive and SNCA expr inhib 14%[87.6 µM].
